Assay results reported in PubChem BioAssay.
Entries with a potency or affinity are not part of this list. The source made the active and inactive calls. The limit is not given here; nearly all actives have IC50 up to about 0.91 µM.

Each compound was assayed against Calcium-dependent protein kinase 4 (Plasmodium falciparum (isolate 3D7)) (UniProt Q8IBS5) (assay: PfCDPK4 kinase inhibitors, biochemical, TCAMS library (AID 1159588)). Settings: recombinant PfCDPK4, Kinase-Glo ATP depletion luminescence.
Sequence of Calcium-dependent protein kinase 4 (Plasmodium falciparum (isolate 3D7)) (Q8IBS5 whole entry, looked up): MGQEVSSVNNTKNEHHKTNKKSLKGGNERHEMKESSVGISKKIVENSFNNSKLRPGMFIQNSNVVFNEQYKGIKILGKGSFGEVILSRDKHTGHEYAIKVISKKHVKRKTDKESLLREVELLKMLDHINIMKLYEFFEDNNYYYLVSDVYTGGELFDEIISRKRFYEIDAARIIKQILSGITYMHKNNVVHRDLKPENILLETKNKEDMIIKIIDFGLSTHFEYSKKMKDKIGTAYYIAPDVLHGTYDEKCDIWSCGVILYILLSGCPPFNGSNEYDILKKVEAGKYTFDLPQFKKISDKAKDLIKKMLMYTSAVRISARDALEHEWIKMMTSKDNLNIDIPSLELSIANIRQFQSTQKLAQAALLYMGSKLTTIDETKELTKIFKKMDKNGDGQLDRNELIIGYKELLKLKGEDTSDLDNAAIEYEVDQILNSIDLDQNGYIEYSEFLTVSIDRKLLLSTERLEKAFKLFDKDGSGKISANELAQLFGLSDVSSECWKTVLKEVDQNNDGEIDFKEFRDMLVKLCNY

outcome, inactive:
CN1CCN(Cc2ccc(-c3cccc(-c4nc5ccccc5[nH]4)c3)cc2)CC1
CNCCCNCc1ccc(-c2ccc(F)c(Cl)c2)o1
Cc1ccc2nc(-c3cc(-c4ccc(OCc5ccccc5)cc4)cnc3N)[nH]c2c1
O=C(Nc1ccc(OC2CCN(Cc3ccccc3)C2)c(Cl)c1)c1ccc(F)cc1 (stereo not given)
Nc1nc2c(c(=O)[nH]1)CN(S(=O)(=O)c1ccc(C(=O)N[C@@H](CCC(=O)O)C(=O)O)cc1)CC2
CCc1cn2c3c(cc(C(=O)N[C@@H](Cc4ccccc4)[C@H](O)CNCC(C)C)cc13)N(C)S(=O)(=O)CC2
CCN1CCC(N2CCC(C(=O)Nc3cccc(-c4cccc(Cl)c4)c3)CC2)CC1
O=C(Nc1cccc(-c2ccc(-c3nc4ccccc4[nH]3)cc2)c1)c1cnn2cccnc12
COc1ccc2nc3cc(Cl)ccc3c(NCCCCN)c2c1
COc1ccc(CNc2nc(NCCc3ccccc3)c3cc(OC)c(OC)cc3n2)cc1OC
Cc1ccc(F)c(C(=O)Nc2cccc(-c3nn4ccccc4c3-c3ccnc(Nc4cccc(F)c4)n3)c2)c1F
CN(C)CCNC(=O)N1CCCN(c2ncnc3cc(-c4ccc(Cl)cc4)sc23)CC1
CCCC(C)Nc1nc(C)cc(N[C@@H](Cc2ccccc2)C(=O)NCCOc2ccccc2)n1 (stereo not given in full)
CCCc1cn2c3c(cc(C(=O)N[C@@H](Cc4ccccc4)[C@H](O)CNC4CCCCC4)cc13)N(C)S(=O)(=O)CC2
CC(CCCCCC(=O)Nc1ccc(CC(C)NCCc2cccc(Cl)c2)cc1)NCCc1cccc(Cl)c1 (stereo not given)
COc1cc(CNC2Cc3ccccc3C2)ccc1Oc1ccc2nc[nH]c2c1
CCCCCCNc1cc(C)nc(/N=C(\N)Nc2cccc(C(F)(F)F)c2)n1
Cc1ccc(-c2nc(Nc3ccncc3)c3ccccc3n2)s1
CC(C)CCN1CCCN(Cc2cccc(C(=O)Nc3ccc(C(C)(C)C)cc3)c2)CC1
O=C(Nc1ccc(-c2ccccc2)cc1)Nc1cccc(Cn2ncc(N3CCCNCC3)c(Cl)c2=O)c1
CN(C)c1ccc(-c2csc(C(=O)NCC3CCN(Cc4ccc(C(C)(C)C)cc4)C3)c2)cc1 (stereo not given)
CCCCCCN1CCC(NCc2cccc(C#N)c2)CC1
CC(NC(=O)c1ccc(O)c(-c2ccc(Cl)c(Cl)c2)c1)C(=O)NCCN1CCOCC1 (stereo not given)
O=C(Nc1cc(F)cc(F)c1)N1CCOC(CCN2CCC3(CCc4ccccc43)CC2)(c2ccc(Cl)c(Cl)c2)C1 (stereo not given)
O=C(Nc1ccc(OC2CCN(Cc3ccc(F)cc3)CC2)c(Cl)c1)c1ccccc1
O=C(NCCCCN1CCC(c2ccc3c(c2OCCO)CCCC3)CC1)c1ccc(-c2ccc(C(F)(F)F)cc2)cc1
O=C(Nc1ccccc1)N(Cc1cccc(-c2ccc(CNCCc3ccccc3)cc2)c1)C1CCN(Cc2ccccc2)CC1
O=C(/C=C/c1cccc(Cl)c1)N1CCC(C(O)CN2CCC3(CC2)CN(C(=O)/C=C/c2cccc(Cl)c2)c2ccccc23)CC1 (stereo not given)
COc1ccc(Cc2nc(N=C(N)Nc3ccccc3)ccc2OC)cc1
Cc1cc(Cl)ccc1NC(=O)NCCCCCN1CCC(c2c[nH]c3ccccc23)CC1
O=C(C=Cc1ccc(F)cc1)N1CCN(S(=O)(=O)c2ccc(Cl)cc2)CC1
N#Cc1ccc2c(c1)CCN(CCC1CCC(NC(=O)Nc3ccnc4ccccc34)CC1)C2 (stereo not given)
Nc1ncc(-c2ccsc2)c2ccc(-c3ccc4cn[nH]c4c3)cc12
O=c1cc(NC[C@H]2CCC[C@@H]2NCc2cc(Br)cc(Br)c2)[nH]c2ccccc12
COc1ccc(NC(=O)Nc2cccc(-c3cccc(-c4nc5ccc(F)cc5[nH]4)c3)c2)cc1
OC(CNc1ccnc(Nc2ccccc2)n1)c1cccc(C(F)(F)F)c1 (stereo not given)
COc1ccc(CNC2CCCC2)cc1-c1ccc(S(=O)(=O)NCCN2CCCC2)s1
Cc1cccc2[nH]c(-c3ccc(-c4ccc(NC(=O)Nc5cccc(C#N)c5)cc4)cc3)nc12
CC(C)(C)N1CCC(N(Cc2ccc(-c3ccc(C(F)(F)F)cc3)cc2)C(=O)Cn2c(CCc3cccc(F)c3F)nc(=O)c3cccnc32)CC1
CCc1c(CCNCCc2cccc(CCNCCc3ccc(OC)c(OC)c3CC)c2)ccc(OC)c1OC
